# Pf growth 48h – Primary qHTS for delayed death inhibitors of the malarial parasite plastid, 48 hour incubation | P. falciparum luciferase growth in erythrocytes, 48 h | Potency, µM (titrated, usually from 28.7 µM), for inactives: at the highest dose activity change, negative = inhibition, usual class: inhibitors | 310,000 tested, 5.9% active; active = well fitted inhibition curve with a large enough effect; inconclusive = small, poorly fitted or top-dose-only effect, or another doubt; inactive = no such curve, though single readings can be large or run the other way; also: potency is read from the fitted curve at half-maximal effect; % is scaled to controls: 0 for no effect and ±100 for the full control effect
#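 In quantitative HTS format, infected erythrocytes bearing luciferase-reporter parasites were treated for a single generation at 37 C. Luminescence after adding detection reagent served as the growth measure.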
# CHX counter – Cycloheximide Counterscreen for Small Molecule Inhibitors of Shiga Toxin | 300,000 tested, 12% active | max response, % | cell reporter, cycloheximide protein synthesis inhibition counterscreen; in the data active = max response mostly above about 13%, no sharp cut-off; inactive = mostly below about 14%; also: read at 38.3 µM for the half of the compounds with a filed dose; 0% is about no effect
# Shiga toxin inh – A qHTS for Small Molecule Inhibitors of Shiga Toxin; Vero cells, Shiga toxin protein synthesis inhibition reporter; inhibition, % at 38.7 µM; 290,000 tested, 9.2% active; in the data active = inhibition mostly above about 28%, no sharp cut-off; inactive = mostly below about 43%; also: 0% is about no effect
# SARS PLpro yeast – qHTS of Yeast-based Assay for SARS-CoV PLP | S. cerevisiae expressing SARS-CoV PLpro, growth rescue | Potency, µM (highest dose often 32.9 µM), for inactives: at the top dose activity, positive = growth rescue, actives largely listed as activators | 330,000 tested, 0.19% active | AID 485353, 2010; also: potency is read from the fitted curve at half-maximal effect; 0% is about no effect; nearly all actives have a fitted effect of over 55% in size
# NS1 function inh – qHTS Assay for Inhibitors of Influenza NS1 Protein Function; Potency, µM (doses to about 46.1 µM), without a hit: at the top dose activity, positive = more growth; 270,000 tested, 0.4% active; AID 2326, 2010; also: potency is read from the fitted curve at half-maximal effect; actives are rising curves; nearly all actives have a fitted effect of over 50% in size
#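 Read-out: OD600 growth recovery of NS1-expressing budding yeast. Cells grown overnight at 30C in -URA glucose medium, washed, resuspended and diluted 1:100 in 2% galactose assay medium, pH 6.0. Same strain lacking NS1 served as positive control.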
# Pf growth 96h – Primary qHTS for delayed death inhibitors of the malarial parasite plastid, 96 hour incubation; P. falciparum luciferase reporter growth, 96 h; Potency, µM (doses to about 28.7 µM), without a hit: at the top dose activity change, negative = inhibition, hits mostly inhibitors; 320,000 tested, 6.9% active; AID 504834, 2011; active = well fitted inhibition curve with a large enough effect; inconclusive = small, poorly fitted or top-dose-only effect, or another doubt; inactive = no such curve, though single readings can be large or run the other way; also: potency is read from the fitted curve at half-maximal effect; % is scaled to controls: 0 for no effect and ±100 for the full control effect
#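 Parasite growth measured via integrated firefly luciferase reporter in P. falciparum. Infected erythrocytes at 2% hematocrit, 0.05% parasitemia final were treated 96 hours at 37 C under 5% CO2, and luminescence was read.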
# * hit, by the source's call; ? = inconclusive; / = not tested or not shown; [ ] = dose if it differs, or a comment. This is a sample that favours compounds with a hit; in the whole collection about 21% have one here. Unless noted, calls follow the shape of the full dose curve.
SMILES,Pf growth 48h,CHX counter,Shiga toxin inh,SARS PLpro yeast,NS1 function inh,Pf growth 96h
CNC(=O)CSc1ncnc2c1cnn2-c1ccccc1,79%,35*,69*,-1%,/,45%
CCC(C)(C)n1nnnc1C(c1ccc(C)cc1)N1CCSCC1 (stereo not drawn),-24%,4,-3,-5%,-7%,?
Cc1ccc(CN2CCN(CC(=O)N3CCC4(CC3)OCCO4)C2=O)cc1,/,-2,-17,1%,-6%,3.7µM*
COc1cc(C(O)c2nc3ccccc3s2)cc(OC)c1OC (stereo not drawn),-8%,-4,3,1%,-8%,-2%
COc1ccc(-c2nnc(SCC(=O)NC3CCCCC3)n2N)cc1,-9%,/,/,1%,/,2%
COc1cc(/C=N/Nc2ccc(C(F)(F)F)cn2)cc(OC)c1O,?,7,22,-2%,/,?
CSc1ncccc1C(=O)OCC(=O)C(C)(C)C,-2%,11,13,-1%,/,21%
CCCCNC(=O)COC(=O)C1CCN(S(=O)(=O)c2ccc3c(c2)OCCO3)CC1,2%,/,/,6%,/,0%
Cc1nn2c(NCc3cccnc3)c3c(nc2c1-c1ccccc1)CCC3,?,0,6,-2%,0%,1.5µM*
Cc1cc(NC(=O)COC(=O)[C@@H](NS(=O)(=O)c2ccc(Br)cc2)C(C)C)no1,15%,8,-7,2%,-3%,37%
O=C(OC1CCCCC1)c1cc2ccccc2oc1=O,21%,43*,79*,-1%,-6%,31%
CNC(=O)NC(=O)COc1ccc2oc3c(c2c1)CCCC3,49%,22*,58*,-8%,-42%,20%
Cc1ccc(S(=O)(=O)CC(=O)Nc2nc(-c3ccccc3)cs2)cc1,/,4,-14,-22%,29%,0%
CCOC(=O)C1(Cc2cccc(OC)c2)CCCN(C(=O)c2ccc(OC)o2)C1 (stereo not drawn),?,41*,113*,1%,14%,40%
COc1ccc(C(=O)NCCS(=O)(=O)N2CCc3ccccc3C2)cc1,28%,/,/,0%,/,18%
O=C(CSCc1ccc(F)cc1)NCc1ccc(F)cc1,23%,-2,60,0%,/,37%
O=C(C1=C[C@@H](c2csc3ccccc23)C[C@@H](OCCCCO)O1)N1CCN(Cc2ccc3c(c2)OCO3)CC1,?,3,-7,-1%,-11%,12µM*
CC(=O)OCC(CCn1cnc2cnc(N)nc21)COC(C)=O,0%,9,10,0%,/,4%
CCN(CC(=O)Nc1ccccc1C(F)(F)F)C(=O)Cc1sc(C)nc1-c1ccc(F)cc1,15µM*,/,/,3%,/,?
c1ccc(C(OC2CCCN(CCc3ccc4c(c3)OCO4)C2)c2ccccc2)cc1 (stereo not drawn),/,-4,16,/,/,/
CC1CCCCN1C(=O)Cn1cc(C=O)c2ccccc21 (stereo not drawn),-4%,-6,-14,-11%,-1%,13µM*
Cc1cc(C)c2cc(C#N)c(N3CCCC3)nc2c1,-5%,1,-7,-3%,0%,10µM*
CC1C/C(=C/c2ccccn2)C(=O)/C(=C/c2ccccn2)C1 (stereo not drawn),2.6µM*,10,-9,-4%,/,?
Cc1ccc[n+](CC(=O)c2ccc(Br)cc2)c1C,?,10,14,1%,18%,63%
Cc1cc(C(=O)CCl)c(C)n1Cc1ccco1,16%,21,43,?,/,197%
SMILES,Pf growth 48h,CHX counter,Shiga toxin inh,SARS PLpro yeast,NS1 function inh,Pf growth 96h
O=C1OC(c2cccs2)=N/C1=C/c1ccc(-c2cccc(C(=O)O)c2)o1,99%,26*,27,5%,3%,30%
COc1ccccc1NC(=O)N1CCCC1C(=O)NC12CC3CC(CC(C3)C1)C2 (stereo not drawn),?,-3,-7,11%,1%,40%
O=C(c1ccoc1)N1CCC(CO)(CCc2ccccc2)CC1,6%,9,9,-1%,-4%,12µM*
COc1ccc(N2CCN(C(=O)C(Cc3ccccc3)n3cccc3)CC2)cc1 (stereo not drawn),/,-7,-12,-10%,-2%,-3%
CCOC(=O)CNC(=O)CSc1cc(C)nc2ccc(OC)cc12,-39%,29*,72*,-1%,-6%,491%
Cc1cc(C(=O)COC(=O)Cc2n[nH]c(=O)c3ccccc23)c(C)n1-c1ccc2c(c1)OCO2,6.6µM*,2,-15,-31%,14%,?
COC(=O)c1ccc(NC(=O)c2ccc(OC(C)=O)c(OC)c2)cc1,184%,33*,48*,-1%,-2%,-23%

# Compound activity from PubChem BioAssay.
